Test results taken from PubChem BioAssay.
Active and inactive are the calls of the source.

How the values were obtained:
[1] = A549 cell viability effects, profiling panel, calcein-AM fluorescence, 48 h, basal (AID 1162); details: higher = more signal
[2] = adipocyte viability effects, profiling panel, cell-based, 3T3-L1 adipocytes, calcein-AM fluorescence, 48 h, basal (AID 1163); details: 3T3-L1 adipocytes viability, higher = more signal
[3] = HepG2 cell viability effects, profiling panel, calcein-AM fluorescence, 48 h, basal (AID 1164); details: higher = more signal
[4] = MM1S cell viability effects, profiling panel, calcein-AM fluorescence, 48 h, basal (AID 1165); details: higher = more signal;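 note: viability of MM1S multiple myeloma cells under basal unstimulated conditions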
[5] = basal RPMI8226 viability, no added stimulus, profiling panel, cell-based, calcein-AM fluorescence, 48 h, PK04 Diversity Set (AID 1166); details: RPMI8226 myeloma viability, higher = more signal;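 note: cells grown under basal conditions without added stimulus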
[6] = basal HepG2 mitochondrial membrane potential changes, profiling panel, cell-based, JC-1 fluorescence, 24 h, 100 nL compound (AID 1167); details: higher = more signal
[7] = basal 3T3-L1 adipocyte mitochondrial potential changes, profiling panel, cell-based, JC-1 fluorescence, 3T3-L1 adipocytes, 24 h, 100 nL compound (AID 1168); details: JC-1 mitochondrial fluorescence, higher = more signal, called active from +8 up or from −8 down
[8] = basal RPMI8226 mitochondrial membrane potential changes, profiling panel, cell-based, JC-1 fluorescence, 24 h, 100 nL compound (AID 1169); details: RPMI8226 myeloma, JC-1 mitochondrial potential fluorescence, higher = more signal
[9] = basal MM1S mitochondrial membrane potential changes, profiling panel, cell-based, JC-1 fluorescence, 24 h, 100 nL compound (AID 1170); details: higher = more signal
[10] = A549 lung cancer cell viability effects, profiling panel, resazurin fluorescence, 24 h, PK04 Diversity Set (AID 1171); details: higher = more signal, called active from +8 up or from −8 down
Note: test concentration not given here.

Row | Structure (SMILES) | z-score [1] | z-score [2] | z-score [3] | z-score [4] | z-score [5] | z-score [6] | z-score [7] | z-score [8] | z-score [9] | z-score [10]
1 | CCOC(=O)C[C@H]1[C@H](OC(=O)Cc2ccc3c(c2)OCO3)[C@@H](NC(=O)C2CCCCC2)c2cc(OCCCO)ccc2N1C(=O)c1ccccc1 | 1.99 | -0.193 | -0.0568 | 0.567 | -0.354 | 1.69 | 0.247 (inactive) | 0.0348 | 0.137 | 0.745 (inactive)
2 | COCCOC(=O)N1C(=O)[C@@]2(c3cc(C#CC4(O)CCCCCC4)ccc31)[C@H](c1ccc(O)cc1)N1[C@H](c3ccccc3)[C@H](c3ccccc3)OC(=O)[C@H]1[C@@H]2C(=O)N1CCN(c2ncccn2)CC1 | -0.98 | 0.284 | 0.278 | -1.61 | -1.16 | -0.81 | -0.912 (inactive) | -0.406 | -0.091 | 0.435 (inactive)
3 | CCCCC[C@H]1OC[C@@]23C=C(Br)[C@@H](CC12)[C@@]1(CO1)C3=O (stereo not given in full) | 0.433 | -0.0037 | -0.424 | -2.8 | -1.5 | -1.76 | -0.498 (inactive) | -0.314 | -0.824 | -0.612 (inactive)
4 | CCCCCCc1nc(Cc2cc(OC)c(OC)c(OC)c2)cc2c1[Si](C(C)C)(C(C)C)OC2 | -1.79 | 0.5 | 0.0671 | -3.02 | -4.45 | 0.785 | 0.705 (inactive) | -1.06 | -0.48 | 1.64 (inactive)
5 | CC(C)C(CO)N1C(=O)[C@@H]2C3C(=O)OCCC/C=C\[C@H]3OC23C=CCN(c2ccc4ccccc4c2)C(=O)[C@@H]13 (stereo not given in full) | -0.0401 | -0.0738 | -0.131 | 0.292 | 0.457 | -0.0404 | -0.0718 (inactive) | 0.0134 | -0.332 | -0.525 (inactive)
6 | CC(C)[Si]1(C(C)C)OCc2cc(-c3ccc(-c4ccc(Cl)c(Cl)c4)o3)nc(-c3ccccc3)c21 | -0.715 | 0.369 | -0.738 | -1.77 | -1.8 | -1.18 | -0.485 (inactive) | 0.194 | 0.406 | 0.793 (inactive)
7 | [N-]=[N+]=NCc1ccccc1C[C@@]1(C(N)=O)N=C(c2ccc(OCCCO)cc2)O[C@@H]1c1ccccc1 | -0.914 | 0.0779 | -1.94 | -3.04 | -2.88 | -0.864 | -0.262 (inactive) | -1.22 | -0.301 | -1.08 (inactive)
8 | COC(=O)C1(CC(C)C)C=C2C(=C(c3ccccc3)C(=O)C2C)CN1 (stereo not given) | -0.837 | -0.16 | 0.0661 | 0.601 | -0.12 | 0.0103 | -1.81 (inactive) | -0.604 | -1.1 | -0.614 (inactive)
9 | CC1CC/C=C\[C@H]2OC34C=CCN(c5ccc6ccccc6c5)C(=O)[C@H]3N(CCCO)C(=O)[C@@H]4C2C(=O)O1 (stereo not given in full) | -0.391 | -0.229 | -0.597 | -0.144 | -0.143 | -0.519 | -0.856 (inactive) | 0.17 | 0.707 | -0.525 (inactive)
10 | CCOC(=O)C[C@H]1[C@H](OC(=O)c2ccc(C(=O)c3ccccc3)cc2)[C@@H](NC(=O)C2CCCCC2)c2cc(OCCCO)ccc2N1C(=O)c1ccc2ccccc2n1 | 0.123 | 0.347 | 2.23 | -0.436 | 1.31 | 1.9 | 1.45 (inactive) | 0.592 | -0.543 | -0.0397 (inactive)
11 | COc1cc2c(cc1O)C(c1cccs1)N(Cc1cc3c(cc1Br)OCO3)CC2 (stereo not given) | -1.67 | -0.406 | -3.83 | -3.19 | -4.43 | -3.57 | -0.0381 (inactive) | -0.976 | -0.488 | -0.741 (inactive)
12 | COC(=O)C(CC#Cc1ccc2c(c1)[C@]1(C(=O)N2)[C@H](c2ccc(O)cc2)N2[C@H](c3ccccc3)[C@H](c3ccccc3)OC(=O)[C@H]2[C@@H]1C(=O)NC[C@H](O)c1ccccc1)C(=O)OC | -0.857 | -0.909 | -0.045 | -1.58 | -1.83 | -2.42 | -0.837 (inactive) | -0.829 | -0.633 | -0.407 (inactive)
13 | COC(=O)[C@@]1(Cc2ccc(OC)cc2)[C@H]2c3cc(C(=O)N(C)C)n(Cc4ccc(OC(F)(F)F)cc4)c3C[C@H]2CN1C(=O)c1ccccc1 | -1.34 | -0.306 | -0.77 | -3.39 | -4.11 | -2.18 | -0.922 (inactive) | -0.791 | -2.79 | -1.36 (inactive)
14 | CC(C)[Si]1(C(C)C)OCc2cc(C3CC3)nc(-c3ccc(Oc4ccccc4)cc3)c21 | 1.25 | 0.676 | 0.468 | -0.795 | -1.94 | -2.33 | 0.138 (inactive) | -0.989 | 0.196 | 2.94 (inactive)
15 | C=CC[C@]1(C(=O)N2CCOCC2)COC(c2ccc(OCCCO)cc2)=N1 | -0.559 | 0.147 | -0.814 | -0.405 | -1.21 | -0.658 | -0.142 (inactive) | 0.846 | -0.422 | 1.47 (inactive)
16 | CC1CC/C=C\[C@H]2OC34C=CCN(c5ccc(Cl)cc5)C(=O)[C@H]3N(C(C)CO)C(=O)[C@]4(C)C2C(=O)O1 (stereo not given in full) | 0.924 | -0.761 | 1.24 | 1.31 | 0.37 | 0.807 | -0.29 (inactive) | -0.0845 | -0.723 | 0.0378 (inactive)

Row | Structure (SMILES) | z-score [1] | z-score [2] | z-score [3] | z-score [4] | z-score [5] | z-score [6] | z-score [7] | z-score [8] | z-score [9] | z-score [10]
17 | CCCCC(=C=CC[C@H](O)c1ccc(OCCO)cc1)CCO | -0.113 | 0.524 | 0.761 | -2.4 | 0.0135 | -1.25 | -0.968 (inactive) | -0.573 | -0.952 | 0.533 (inactive)
18 | CCOC(=O)C[C@H]1[C@H](OC(=O)c2ccccc2-c2ccccc2)[C@@H](NC(=O)c2ccc3ccccc3n2)c2cc(OCCCO)ccc2N1C(=O)Cc1ccc(OC)cc1 | 0.278 | 0.054 | 0.266 | 0.0554 | -0.826 | 0.972 | -0.363 (inactive) | -0.209 | -0.112 | 0.0225 (inactive)
19 | O[C@@H](Cc1ccccc1)[C@@H](/C=C/C1CC1)N(CC#Cc1ccccc1)Cc1ccccc1Br | -0.049 | -0.667 | -0.258 | 0.0144 | -0.353 | -1.79 | -0.344 (inactive) | -0.44 | -0.571 | 1.62 (inactive)
20 | C[C@@H]1NC(=O)[C@@H](Cc2ccccc2)NC(=O)[C@@]23C(=O)N[C@@H](Cc4ccccc4)C2[C@H](C)[C@@]2(C)O[C@H]2C3/C=C/C/C=C\CNC1=O (stereo not given in full) | -0.312 | 0.599 | -0.543 | 0.18 | -0.377 | -1.36 | -0.308 (inactive) | -0.0163 | 1.09 | -0.879 (inactive)
21 | CC(C)(C)OC(=O)CC[C@@]1(C(=O)NCC(O)CO)N=C(c2ccc(OCCCO)cc2)O[C@@H]1c1ccccc1CN=[N+]=[N-] (stereo not given in full) | 1.25 | 0.478 | -0.0162 | -0.217 | -0.34 | 0.0542 | 0.0122 (inactive) | -0.418 | 1.12 | 0.0255 (inactive)
22 | C#CCN([C@@H](Cc1ccccc1)C(=O)OC)[C@@H](/C=C/C1CC1)[C@H](O)Cc1ccccc1 | -1.03 | -0.347 | -1.38 | -3.12 | -2.25 | 0.993 | -0.21 (inactive) | -1.03 | -1.51 | 2.25 (inactive)
23 | COCCOC(=O)N1C(=O)[C@@]2(c3cc(C#CCCO)ccc31)[C@H](C(=O)Nc1nc3ccccc3s1)[C@H]1C(=O)O[C@H](c3ccccc3)[C@H](c3ccccc3)N1[C@@H]2c1ccc(O)cc1 | -0.378 | 0.274 | 0.123 | 0.0566 | -2.06 | 0.248 | 0.15 (inactive) | -0.314 | -0.471 | 0.771 (inactive)
24 | COc1ccc(CCNC(=O)[C@@H]2c3ccccc3C(=O)N(C3CCCCC3)[C@H]2c2ccc(CO)cc2)cc1 | 1.19 | 1.1 | 0.383 | 0.05 | -0.746 | 1.83 | -0.053 (inactive) | -0.726 | 0.337 | 0.332 (inactive)
25 | C=C(COC)/C(=C/C[C@H](OC(=O)c1ccncc1)c1ccc(CO)o1)c1cnc2ccccc2c1 | 0.349 | -0.474 | -0.439 | -1.41 | -0.366 | -1.06 | -0.582 (inactive) | 0.178 | -0.592 | -0.319 (inactive)
26 | COc1ccc(C(=O)Nc2ccc(CN3C(=O)[C@]4(O[C@H](CC(=O)N5Cc6ccccc6C[C@H]5CO)[C@@H]([Si](C)(C)c5ccc(OC)cc5)[C@@H]4C)c4ccccc43)cc2)cc1 | -0.513 | 1.56 | 0.349 | -1.6 | -0.786 | 0.705 | -0.212 (inactive) | -0.7 | -0.911 | -1.96 (inactive)
27 | COC(=O)[C@@]1(Cc2ccc(OC)cc2)[C@H]2c3cc(C(=O)N4CCCC4)n(CCO)c3C[C@H]2CN1C(=O)c1ccccc1 | -0.832 | 0.929 | 0.519 | -1.25 | -0.974 | 1.59 | -1.55 (inactive) | 0.506 | -1.35 | -1.07 (inactive)
28 | C=C(C(=O)CC[C@H](OC(=O)c1ccccc1-c1ccccc1C(=O)O)c1cccc(OCCO)c1)C(C)C | -0.613 | 0.422 | -0.502 | -3.07 | -1.52 | -1.68 | -0.156 (inactive) | 0.248 | 0.618 | -0.701 (inactive)
29 | C=CCC(OC(C)=O)[C@@H]1[C@@H](N(Cc2ccc(-c3cccc(C(F)(F)F)c3)o2)C(=O)Cc2ccc(OC)cc2)c2cc(OCCCO)ccc2N1C(=O)c1ccc(-c2ccccc2)cc1 (stereo not given in full) | 0.095 | 0.647 | 0.926 | -0.681 | -1.93 | 3.55 | -0.645 (inactive) | 0.498 | 0.504 | -1.71 (inactive)
30 | C=C[C@@H](CO)N(Cc1ccc(OC)cc1)S(=O)(=O)c1ccc(Br)cc1 | 1.49 | 0.773 | 0.349 | 1.39 | 0.613 | 0.622 | 2.05 (inactive) | 0.359 | -0.159 | 1.23 (inactive)
31 | [N-]=[N+]=Nc1ccccc1C[C@]1(C(=O)O)COC(c2ccc(OCCCO)cc2)=N1 | -0.118 | 0.909 | 0.215 | -0.0932 | -0.747 | -0.253 | -1.19 (inactive) | -0.329 | 0.529 | -0.98 (inactive)
